Measured values taken from PubChem BioAssay (NCATS).
Results filed as inconclusive are left out. Where a call stands in place of a potency, no number is given. The source made the active and inactive calls. The call rests on the fitted dose curve; in most records, active means well fitted inhibition curve with a large enough effect; inconclusive means small, poorly fitted or top-dose-only effect; inactive means flat fitted curve, though single readings scatter.

Each compound was assayed against Calcium and integrin-binding protein 1 (Homo sapiens) (UniProt Q99828) (assay: Primary qHTS for Identification of Calcium Integrin Binding Protein 1 (CIB1) Competitor (AID 1508620; further: top concentration of the series differs between compounds)). Conditions: CIB1-GST / FITC-alphaIIb peptide fluorescence polarization; series mostly up to 114 µM.
Chain of Calcium and integrin-binding protein 1 (Homo sapiens) (Q99828 whole entry, looked up): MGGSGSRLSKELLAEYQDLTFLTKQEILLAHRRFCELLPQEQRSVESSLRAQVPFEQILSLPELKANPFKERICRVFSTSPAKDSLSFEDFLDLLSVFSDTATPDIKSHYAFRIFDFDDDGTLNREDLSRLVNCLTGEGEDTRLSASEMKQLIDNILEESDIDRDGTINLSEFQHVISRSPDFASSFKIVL
In short: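 Fluorescence polarization competition: GST-tagged CIB1 (1 uM final) preincubated with compound 15 min at room temperature, then FITC-labelled alphaIIb peptide (100 nM final) added. After 15 min at room temperature, polarization read at Ex 480/Em 540.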
C[C@@H]1O[C@@H](O[C@H]2[C@H](O)[C@@H](C(=O)O)O[C@@H](O[C@H]3CC[C@@]4(C)C(CC[C@]5(C)C4CC=C4C6CC(C)(C)CC[C@]6(C(=O)O)CC[C@]45C)C3(C)C)[C@@H]2O[C@@H]2OC[C@@H](O)[C@H](O)[C@H]2O)[C@H](O)[C@H](O)[C@H]1O (some centres undefined) was tested, and the Potency was “inactive”.
OC[C@H]1O[C@@H](OC(CCCCc2ccc(O)cc2)CCc2ccc(O)cc2)[C@H](O)[C@@H](O)[C@@H]1O (some centres undefined) was tested, and the Potency was “inactive”.
Cc1ncc(CCCN(C)C)cc1Nc1ncc2c(n1)-c1ccc(C(F)(F)F)cc1NC(=S)C2 was tested, and the Potency was “inactive”.
For C[C@@H]1CN(Cc2ccccc2)C[C@H]1c1nc2c(cnn2C2CCOCC2)c(=O)[nH]1, the Potency was “inactive”.
With OCC(CO[C@@H]1O[C@H](CO)[C@@H](O)[C@H](O)[C@H]1O)c1ccc2c(c1)OCO2 (some centres undefined) the Potency was “inactive”.
In the case of C=C(CCC1=C(C)[C@H]2[C@H](CC3[C@@H]4CC=C5C[C@@H](O)C[C@@H](O)[C@]5(C)C4[C@H](O)C[C@@]32C)O1)CO[C@@H]1O[C@H](CO)[C@@H](O)[C@H](O)[C@H]1O (some centres undefined), the Potency is reported as “inactive”.
In the case of CC1=CC(=O)[C@H]2C(C)(C)CCC[C@]2(C)[C@@]1(O)CO, the Potency is reported as “inactive”.
For COc1cc(O)c2c(c1)C1=C[C@H](O)[C@@H](O)C[C@]1(C)OC2=O, the Potency was “inactive”.
With CC(=O)c1c(O)cc(O[C@@H]2O[C@H](CO)[C@@H](O)[C@H](O)[C@H]2O)cc1O the Potency was “inactive”.
For O=C1NC(=O)C(c2cn3c4c(cccc24)CCC3)C1c1c[nH]c2ccccc12 (centres undefined), the Potency was “inactive”.
For Nc1ccc(-c2cccc3c(=O)cc(N4CCOCC4)oc23)cc1, the Potency was “inactive”.
For CCC(Nc1ncnc2nc[nH]c12)c1nc2cccc(F)c2c(=O)n1-c1ccccc1 (centres undefined), the Potency was “inactive”.
With NC1CCC(Nc2cc(-c3cccc(NCc4cccc(F)c4)n3)c(Cl)cn2)CC1 (centres undefined) the Potency was “inactive”.
C=C(C(=O)O)[C@H]1C[C@]2(C)[C@@H](O)CC[C@]23O[C@H]1C[C@@H]3C was tested, and the Potency was “inactive”.
For CCN(CC)c1ccc2c(O)c(C=Nc3ccc(CC(=O)O)c(-c4c5c(nc6ccccc46)CCC(C(=O)NN)C5)c3)c(=O)oc2c1 (centres undefined), the Potency was “inactive”.
In the case of CC1CCN(C(=O)CC#N)CC1N(C)c1ncnc2[nH]ccc12 (centres undefined), the Potency is reported as “inactive”.
Cc1ccc(S(=O)(=O)Nc2ccccc2N2CCCCC2)s1 was tested, and the Potency was “inactive”.
CC(=O)O[C@@H]1c2c(C)coc2C(=O)[C@@]23O[C@@H]2CC[C@H](C)[C@@]13C was tested, and the Potency was “inactive”.
CC1(C)CCC[C@@]2(C)C1[C@H](OC(=O)/C=C/C=C/C(=O)O)C=C1COC(=O)[C@@]12O (some centres undefined) was tested, and the Potency was “inactive”.
For CC1(C=O)CC[C@]2(C(=O)O[C@@H]3O[C@H](CO)[C@@H](O)[C@H](O)[C@H]3O)CC[C@]3(C)C(=CCC4[C@@]5(C)C[C@H](O)[C@H](O[C@@H]6OC[C@@H](O)[C@H](O)[C@H]6O)[C@@](C)(CO)C5CC[C@]43C)C2C1 (some centres undefined), the Potency was “inactive”.
For COc1ccc(CNC(=O)c2sc3nc(C)cc(C)c3c2N)cc1, the Potency was “inactive”.
In the case of C=C1C[C@]23C[C@H]1CC[C@H]2[C@@]1(C)CCC[C@@]2(C)C(=O)O[C@@H]([C@@H]3O)[C@@H]12, the Potency is reported as “inactive”.
With Cc1cc(OCc2nc(-c3ccccc3Cl)cs2)ccc1OCC(=O)O the Potency was “inactive”.
In the case of COC(=O)c1ccnc(-c2cc(C(=O)NCCc3ccccc3)ccn2)c1, the Potency is reported as “inactive”.
In the case of C[C@@H]1C[C@@H]2O[C@H]2/C=C\C=C\C(=O)Cc2c(Cl)c(O)cc(O)c2C(=O)O1, the Potency is reported as “inactive”.
In the case of C=C[C@H]1C(O[C@@H]2O[C@H](CO)[C@@H](O)[C@H](O)[C@H]2O)OC=C2C(=O)N3CCc4c([nH]c5ccccc45)C3CC21 (some centres undefined), the Potency is reported as “inactive”.
CC(=O)OC12COC1CC(O)C1(C)C(=O)C(O)C3=C(C)C(OC(=O)C(O)C(NC(=O)OC(C)(C)C)c4ccccc4)CC(O)(C(OC(=O)c4ccccc4)C21)C3(C)C (centres undefined) was tested, and the Potency was “inactive”.
For CC(C)(C)NC(=O)[C@@H](c1cccnc1)N(C(=O)c1ccco1)c1ccc(C(C)(C)C)cc1, the Potency was “inactive”.
For CC1(C)CC[C@@]2(C(=O)O[C@@H]3O[C@H](CO)[C@@H](O)[C@H](O)[C@H]3O)C(C1)C1=CCC3[C@@]4(C)CC[C@@H](O[C@@H]5O[C@H](C(=O)O)[C@@H](O[C@@H]6OC[C@@H](O)[C@H](O)[C@H]6O)[C@H](O[C@@H]6OC[C@](O)(CO)[C@H]6O)[C@H]5O)C(C)(C)C4CC[C@@]3(C)[C@]1(C)C[C@H]2O (some centres undefined), the Potency was “inactive”.
With CC(O)(CC(=O)O)CC(=O)OCc1ccc(O[C@@H]2O[C@H](CO)[C@@H](O)[C@H](O)[C@H]2O)cc1 (some centres undefined) the Potency was “inactive”.
With CCCC(=O)O[C@@H]1[C@@H]2[C@@H](OC(C)=O)[C@]3(C)C(=O)[C@H]4[C@@H](OC(C)=O)C(C)(C)C[C@H]4[C@]3(C)C(=O)[C@@]2(OC(C)=O)C[C@@H]1C the Potency was “inactive”.
For C=CC1(C)CC(OC(=O)/C(C)=C\COC(C)=O)C(C(=C)C(=O)O)C(O)C1C(=C)CO (centres undefined), the Potency was “inactive”.
For CCC1C(=O)N(C)c2cnc(Nc3ccc(C(=O)NC4CCC(N5CCN(CC6CC6)CC5)CC4)cc3OC)nc2N1C(C)C (centres undefined), the Potency was “inactive”.
CC/C=C\C/C=C\C/C=C\CCCCCCCC(=O)OCC(O)COC1OC(CO)C(O)C(O)C1O (centres undefined) was tested, and the Potency was “inactive”.
With Nc1ncnc2c1nc(N)n2[C@@H]1O[C@H](CO)[C@@H](O)[C@H]1O the Potency was “inactive”.
For CC1(C)CC[C@]2(C(=O)O[C@@H]3O[C@H](CO)[C@@H](O)[C@H](O)[C@H]3O)CC[C@]3(C)C(=CCC4[C@@]5(C)C[C@@H](O)[C@H](O)[C@](C)(C=O)C5CC[C@]43C)[C@@H]2[C@@H]1O (some centres undefined), the Potency was “inactive”.
In the case of Cc1cc(N2CCN([C@@H]3CN[C@H](C(=O)N4CCSC4)C3)CC2)n(-c2ccccc2)n1, the Potency is reported as “inactive”.
With CC(=O)OC1C(O)C2C(C)C3=CC(=O)OC3(O)CC2C2(C)CCCC(C)(CO)C12 (centres undefined) the Potency was “inactive”.
In the case of C/C(=C\C=C\C(C)C1CCC2(C)C3CCC4C(C)(C)C(=O)CCC45CC35CCC12C)C(=O)O (centres undefined), the Potency is reported as “inactive”.
